Screening data as filed in PubChem.
LAP4-GFP MLPCN: modulators of LAP4-GFP expression in yeast, primary screen, S. cerevisiae, multiplex flow cytometry, MLPCN library | 3 h; median GFP as percent of DMSO wells | GFP response vs DMSO, % at 10 µM | 320,000 tested, 0.34% active | AID 2023, 2009;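 active = GFP response vs DMSO above a set limit, about the screen mean plus 3 SD, cut at about 150% in these data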
CIT2-GFP yeast: modulators of CIT2-GFP expression in yeast, primary screen, S. cerevisiae, GFP fusion, multiplex flow cytometry, MLPCN library; S. cerevisiae CIT2-GFP strain, 3 h; 100 means same as DMSO wells; GFP response vs DMSO, % at 10 µM; 320,000 tested, 0.065% active; AID 2029, 2009;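 active = GFP response relative to DMSO above a set limit, near the screen mean plus 3 SD, cut at about 150% in these data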;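 also: ratio of well median GFP fluorescence to mean of DMSO wells on the plate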
MEP2-GFP yeast: modulators of MEP2-GFP levels in yeast, primary screen, S. cerevisiae, multiplex flow cytometry, MLPCN library. 330,000 tested, 0.51% active. S. cerevisiae MEP2-GFP strain, 3 h; 100% = DMSO control level. GFP response vs DMSO, % at 10 µM;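 active = GFP response versus DMSO above a set limit, roughly screen mean plus 3 SD, cut at about 180% in these data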;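 also: median GFP fluorescence of the barcode-gated MEP2-GFP cells per well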
AGP1-GFP MLPCN: modulators of AGP1-GFP expression in yeast TOR pathway, primary screen, cell-based, multiplex flow cytometry, S. cerevisiae, MLPCN library; 3 h; GFP as percent of DMSO wells; 320,000 tested, 0.02% active; GFP response vs DMSO, % at 10 µM;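 active = GFP response relative to DMSO above a set limit, near screen average plus 3 SD, cut at about 150% in these data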;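 also: median GFP channel fluorescence of the gated AGP1 strain per well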
RPL19A-GFP yeast: RPL19A-GFP expression modulators in yeast, primary screen, cell-based, S. cerevisiae, multiplex flow cytometry, MLPCN; S. cerevisiae RPL19A-GFP strain, 3 h; active compounds read low; percent response vs DMSO, % at 10 µM; 330,000 tested, 0.3% active; AID 2025, 2009;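 active = percent response vs DMSO below 50%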;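 also: median channel GFP fluorescence of the barcoded RPL19A-GFP strain; ratio of sample median GFP to plate DMSO average so 100% = DMSO; lower means less RPL19A-GFP as with rapamycin TOR inhibition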
Efflux pump mplx: inhibitors of Candida efflux pumps in yeast, primary screen, S. cerevisiae, Nile Red, multiplex; S. cerevisiae Candida pump triplex; inhibition, % at 10 µM; 330,000 tested, 0.44% active; AID 485275, 2010;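 active = plate passing quality check with inhibition over a set limit, or well fluorescence over plate mean plus 4 SD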;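 also: Nile Red retained in pooled yeast measured as flow cytometry median fluorescence; 0% = buffer negative control and 100% = Enniatin B positive control; higher means more Nile Red kept so more efflux inhibition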
LAP4 cherry2: LAP4-GFP expression modulators in yeast, confirmation, cell-based, second cherry pick, flow cytometry. shares compounds with LAP4-GFP MLPCN. AID 2621, 2010. S. cerevisiae LAP4-GFP strain, 3 h. 590 tested, 20% active. GFP response vs DMSO, % at 10 µM;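 active = GFP signal as percent of the solvent control above about 150%, meaning raised reporter expression, limit read from the data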;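 also: ratio of well median GFP fluorescence to plate DMSO mean so 100% = DMSO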
MEP2 cherry2: modulators of MEP2-GFP levels in yeast, confirmation, S. cerevisiae, flow cytometry GFP, second cherry picks; S. cerevisiae MEP2-GFP strain, 3 h; shares compounds with LAP4-GFP MLPCN; GFP response vs DMSO, % at 10 µM; 590 tested, 10% active;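 active = GFP signal above 150% of the solvent control wells, that is a rise of more than half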;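 also: median channel GFP fluorescence of all gated yeast cells per well; ratio of median GFP to plate DMSO average so 100% = DMSO level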
RPL19A-GFP pick2: RPL19A-GFP modulators in TOR pathway yeast, confirmation, cell-based, S. cerevisiae, flow cytometry, second cherry pick | shares compounds with LAP4-GFP MLPCN | S. cerevisiae RPL19A-GFP strain, 3 h; active compounds read low; 100% means same as DMSO wells | GFP response vs DMSO, % at 10 µM | 590 tested, 3% active;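 active = under 65% GFP response relative to DMSO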;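 also: median GFP channel fluorescence per well over the all cells gate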
CIT2-GFP pick2: modulators of CIT2-GFP expression in yeast, confirmation, flow cytometry, second cherry pick, single plex. shares compounds with LAP4-GFP MLPCN. GFP response vs DMSO, % at 10 µM. 590 tested, 8% active. S. cerevisiae CIT2-GFP strain, 3 h; DMSO control wells read 100%;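 active = GFP response vs DMSO above about 150%, limit read from the data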;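 also: median green fluorescence per well over all gated yeast cells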
AGP1 GFP CP2: AGP1-GFP expression modulators, hit retest, confirmation, cell-based, flow cytometry, S. cerevisiae, cherry pick set 2; shares compounds with LAP4-GFP MLPCN; S. cerevisiae AGP1-GFP strain, 3 h; percent response vs DMSO, % at 10 µM; 590 tested, under 10 active;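 active = over 150 percent of DMSO response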;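 also: median GFP channel fluorescence over all cells without mother daughter split; sample median GFP divided by mean DMSO control so 100% equals DMSO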
Yeast autofluor: compound autofluorescence in yeast s288c, dose response, artefact control for yeast TOR pathway GFP screen, s288c strain; fluorescence change (kMESF span) at 33 µM; S. cerevisiae s288c, 520 nm autofluorescence, flow cytometry, 3 h; active compounds read high; zero means same as solvent-only cells; 610 tested, under 10 active; shares compounds with LAP4-GFP MLPCN;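 active = fluorescence span over the dose series, or activity score, above about 33, limit read from the data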
Yeast autofl DR: autofluorescence of compounds in yeast s288c, dose response, artefact control for yeast TOR pathway GFP screen, primary hits, KU SAR, s288c parental. fluorescence change (span) at 33 µM. AID 488829, 2010. shares compounds with LAP4-GFP MLPCN. S. cerevisiae s288c parental, compound autofluorescence, flow cytometry, 3 h. 110 tested, under 10 active;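 active = fluorescence change span, or the activity score built from it, above 25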
TORC1 bypass: wild-type yeast growth inhibition sparing TORC1 bypass cells, mechanism study for yeast TOR pathway GFP screen, BY4741 wild type, TORC1 bypass strain; growth rating (0-3) at 30 µM; 120 tested, under 10 active; AID 504456, 2011; shares compounds with LAP4-GFP MLPCN; S. cerevisiae BY4741 spot growth rating, 48-72 h; active compounds read low;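 active = growth rating at most 1 for wild type yeast while the TORC1 bypass strain still grows fully, rated 3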
Numbers without * were called inactive; nt = not tested or not shown. Compounds with a hit are over-represented: about 1.3% of the library has one in this group of screens.

SMILES | LAP4-GFP MLPCN | CIT2-GFP yeast | MEP2-GFP yeast | AGP1-GFP MLPCN | RPL19A-GFP yeast | Efflux pump mplx | LAP4 cherry2 | MEP2 cherry2 | RPL19A-GFP pick2 | CIT2-GFP pick2 | AGP1 GFP CP2 | Yeast autofluor | others
O=C1NC(=O)N(CCC2=CCCCC2)C(=O)/C1=C\c1cccs1 | 123 | 76 | 85 | 83 | 94 | 0 | nt | nt | nt | nt | nt | nt
CCC(=NCCCN(C)C)c1c(O)n(-c2ccc(OC)cc2)c(=O)[nH]c1=O | 156* | 92 | 100 | 108 | 82 | 0 | 100 | 107 | 101 | 100 | 99 | nt
CCN(CC)CCC(=O)O[C@H]1CC[C@]2(C)C3CC[C@@]4(C)C(CC[C@]4(C)O)C3CC[C@H]2C1 (some centres not stated) | 177* | 90 | 92 | 112 | 81 | 0 | 100 | 103 | 101 | 100 | 96 | nt
C=CCN1C(=O)/C(=C/c2cccs2)C(=O)NC1=S | 204* | 49 | 81 | 72 | 79 | 0 | 112 | 136 | 68 | 69 | 61 | -1.1
O=C1NC(=O)N(c2ccccc2)C(=O)/C1=C/c1ccc(Sc2ccccc2)o1 | 170* | 75 | 88 | 73 | 78 | 0 | nt | nt | nt | nt | nt | 0.91
O=C(O)c1cc[c]([Hg][Cl])cc1 | 255* | 115 | 129 | 90 | 62 | 0 | 190* | 193* | 81 | 100 | 73 | 0.81
C[C@]12CCC3C(CC[C@H]4C[C@@H](O)CC[C@]34C)C1CC[C@@]2(O)C(F)(F)F (some centres not stated) | 94 | 95 | 90 | 95 | 97 | 0 | nt | nt | nt | nt | nt | nt
CCCCCn1c(=O)c(C(=O)Nc2nc3ccccc3[nH]2)c(O)c2ccccc21 | 111 | 89 | 98 | 103 | 98 | 0 | 98 | 97 | 100 | 104 | 97 | 0.1
CCCCn1c(C)c(C(=O)O)c2cc(OC)c3ccccc3c21 | 96 | 114 | 108 | 96 | 102 | 0 | nt | nt | nt | nt | nt | nt
CN(C)C(=O)Oc1ccnc2cc(Cl)ccc12 | 101 | 94 | 97 | 105 | 95 | 0 | 99 | 95 | 100 | 105 | 100 | 0.1
Cc1ccc2c(c1)C(c1ccccc1)=NCC(=O)N2C | 116 | 99 | 102 | 119 | 102 | 0 | nt | nt | nt | nt | nt | nt
O=C1NC(=O)N(CCc2ccc(F)cc2)C(=O)/C1=C/c1cccs1 | 172* | 73 | 100 | 86 | 88 | 0 | nt | nt | nt | nt | nt | 0
CC1CCN(CC#CCOc2ccc(Cl)cc2)CC1 | 92 | 97 | 103 | 91 | 94 | 0 | nt | nt | nt | nt | nt | nt
CC1N=C(c2ccccc2Cl)c2cc(Br)ccc2NC1=O (configuration not stated) | 95 | 104 | 103 | 103 | 105 | 0 | nt | nt | nt | nt | nt | nt
O=C1NC(=O)N(c2cccc(Cl)c2)C(=O)/C1=C\c1ccc(Sc2nc3ccccc3[nH]2)o1 | 83 | 106 | 98 | 100 | 98 | 0 | nt | nt | nt | nt | nt | nt
CCCOc1ccc(C(=O)NC(=S)N2C[C@H]3C[C@H](C2)c2cccc(=O)n2C3)cc1 | 105 | 106 | 105 | 110 | 105 | 0 | nt | nt | nt | nt | nt | nt
C[C@@H]1C[C@@H]([C@H](O)CC2CC(=O)NC(=O)C2)C(=O)[C@@H](C)C1 | 89 | 50 | 96 | 41 | 49* | 0 | 126 | 157* | 75 | 93 | 73 | 0.7 | Yeast autofl DR=0.41;TORC1 bypass=0
COc1cc(/C=C/[N+](=O)[O-])ccc1O | 245* | 77 | 86 | 80 | 88 | 0 | 191* | 131 | 93 | 132 | 120 | 0.2
COc1ccc(-n2c(/C=C/c3ccc(O)c(OC)c3)nc3ccccc3c2=O)cc1 | 103 | 96 | 110 | 98 | 103 | 0 | nt | nt | nt | nt | nt | nt
O=C1NC(=O)N(Cc2ccco2)C(=O)/C1=C/c1ccc(-c2cccc([N+](=O)[O-])c2)o1 | 169* | 77 | 84 | 73 | 100 | 0 | nt | nt | nt | nt | nt | 0.71
O=C1NC(=S)NC(=O)C1=Cc1ccc2c(c1)CCN2CCCCl | 245* | 75 | 88 | 81 | 95 | 0 | nt | nt | nt | nt | nt | 1.8
CCOC(=O)c1[nH]ncc1CN1CCCC(C(=O)c2cccc(Cl)c2)C1 (configuration not stated) | 103 | 104 | 94 | 103 | 95 | 0 | nt | nt | nt | nt | nt | nt
CP(=O)(Nc1ccccc1)C(Cl)(Cl)Cl (configuration not stated) | 100 | 102 | 97 | 105 | 99 | 0 | nt | nt | nt | nt | nt | nt
CN(C)C(=O)Oc1ccc(Cl)c2cccnc12 | 101 | 96 | 94 | nt | 89 | 0 | nt | nt | nt | nt | nt | nt
Cc1ccc(/C=C2\C(=O)NC(=S)N(c3ccc(F)cc3)C2=O)s1 | 237* | 66 | 96 | 81 | 81 | 0 | 199* | 120 | 92 | 115 | 98 | -0.2
